PubChem BioAssay (EPA / NIEHS)
Values joined by “and” are separate entries in the source; they are usually repeats but may differ in a detail not shown here. Identical values can stand only once. More than one record can exist for a structure, and the calls need not agree. Active and inactive are the calls of the source. Rule for the calls: active = hit-call score of the fitted dose curve at least 0.9, where 1 is the maximum; inactive = score below 0.9.

Biological target: X-box-binding protein 1 (Homo sapiens) (UniProt P17861)
Assay: ATG_Xbp1_CIS: Attagene CIS-FACTORIAL HepG2 Assay for human X-box Binding Protein 1 (XBP1) (AID 2282972)
Conditions: HepG2 XBP1 cis-element reporter, Attagene multiplex; actives raise or lower the signal
Description: ATG_CIS is a cell-based, multiplexed-readout assay that uses HepG2, a human liver cell line, with measurements taken at 24 hours after chemical dosing in a 24-well plate.ATG_Xbp1_CIS is one of 52 assay component(s) measured or calculated from the ATG_CIS assay. It is designed to make measurements of mRNA induction, a form of inducible reporter, as detected with fluorescence intensity signals by Reverse transcription polymerase chain reaction (RT-PCR) and Capillary electrophoresis technology.Data from the assay component ATG_Xbp1_CIS was analyzed into 1 assay endpoint. This assay endpoint, ATG_Xbp1_CIS, was analyzed with bidirectional fitting relative to DMSO as the negative control and baseline of activity. Using a type of inducible reporter, measures of mRNA for gain or loss-of-signal activity can be used to understand the reporter gene at the transcription factor-level as they relate to the gene XBP1. Furthermore, this assay endpoint can be referred to as a primary readout, because this assay has produced multiple assay endpoints where this one serves a reporter gene function. To generalize the intended target to other relatable targets, this assay endpoint is annotated to the dna binding intended target family, where the subfamily is basic leucine zipper.
Human liver HepG2 cells are transiently transfected with multiple reporter transcription units (MRTUs) in 6-well plates using FuGene 6 reagent (Roche; 3 ml FuGene/1 mg DNA). The MRTU constructs are regulated by a cis-regulating element (promoter). […] A major difference between the CIS and TRANS system is that in CIS activities of endogenous TFs are measured, whereas the TRANS assay evaluates changes in activities of exogenous, chimeric NR-Gal4 proteins. […] At the end of 24 hour incubation, total RNA was isolated using TriZol reagent (Invitrogen). The isolated RNA is then reverse-transcribed using oligo(dT) primer and Mo-MLV reverse transcriptase (Invitrogen) with DNAse I (Ambion) treatment for 30 min. The one-tenth of the produced cDNA was amplified by PCR using Taq DNA polymerase (Invitrogen) and two reporter sequence-specific primers. The PCR products were fluorescently labeled by primer extension with 6-arboxyfluorescein (6-FAM) 5'-labeled reporter sequence-specific primer (2 min at 95 C, 20 s at 68 C and 10 min at 72 C) and these products were digested with 5U of HpaI (New England Biolabs) for 2h at 37 C. The fragments were purified using Qiaquick PCR columns (Qiagen), analyzed on an ABI 3130xL genetic analyzer (Applied Biosystems) with peak positions identified by using a set of X-rhodamine (ROX)-labeled MapMarker1000 molecular weight standards (BioVentures). The raw capillary electrophoresis data was processed using Attagraph software (Attagene).

Sequence of X-box-binding protein 1 (Homo sapiens) (P17861 whole entry, looked up): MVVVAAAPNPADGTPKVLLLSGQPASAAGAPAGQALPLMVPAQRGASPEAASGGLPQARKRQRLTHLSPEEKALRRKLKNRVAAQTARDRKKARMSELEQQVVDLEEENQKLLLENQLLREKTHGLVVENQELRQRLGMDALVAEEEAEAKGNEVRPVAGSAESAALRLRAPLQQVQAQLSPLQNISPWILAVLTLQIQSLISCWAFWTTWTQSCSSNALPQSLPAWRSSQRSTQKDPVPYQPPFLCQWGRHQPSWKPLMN

outcome, inactive:
FC(F)(F)C1(F)C(F)(F)C(F)(F)C(F)(F)C1(F)F, Cc1ccccc1C(OCCN(C)C)c1ccccc1 (stereo not given), COC1=CC(=O)C[C@@H](C)[C@]12Oc1c(Cl)c(OC)cc(OC)c1C2=O, CCCCCCCCCCCC[N+](C)(C)CCCCCCCCCCCC, CCCCCCCCCCCC[N+](C)(C)Cc1ccccc1, CCC(=O)C=Cc1ccc(OC)cc1, C[N+](C)(CCCNS(=O)(=O)CCC(F)(F)C(F)(F)C(F)(F)C(F)(F)C(F)(F)C(F)(F)F)CC(=O)[O-], CC=O, Cc1ccc(N=Nc2c(O)ccc3ccccc23)c(C)c1, CN(C)c1ccc(C(=C2C=CC(=[N+](C)C)C=C2)c2ccccc2)cc1, O=P(O)(O)CCC(F)(F)C(F)(F)C(F)(F)C(F)(F)C(F)(F)C(F)(F)C(F)(F)C(F)(F)F, NNc1nc(-c2ccc([N+](=O)[O-])cc2)cs1, Clc1ccc(Nc2nnc(Cc3ccncc3)c3ccccc23)cc1, CCCCc1ccc2ccccc2c1S(=O)(=O)O, FC(F)(F)N1C(F)(F)C(F)(F)OC(F)(F)C1(F)F, NS(=O)(=O)O, COc1cc([N+](=O)[O-])ccc1N, Oc1cc2ccccc2cc1O, CCOC=C(C(=O)OCC)C(=O)OCC, C=CCOCC(CO)(CO)CO, CCCCCCCC(OC)OC, Oc1ccc(Cc2ccccc2O)cc1, O=C(O)CCC(F)(F)C(F)(F)C(F)(F)C(F)(F)C(F)(F)F, CCCC=O, CC(=O)CC(C)C, FC(OC(F)(F)C(F)(F)C(F)(F)F)C(F)(F)F (stereo not given), Clc1ccc2c(Cl)ccnc2c1, O=CC(F)(F)C(F)(F)C(F)(F)C(F)F

AC50, active:
Cc1ccccc1C(OCCN(C)C)c1ccccc1 (stereo not given) 124 µM, Cn1sccc1=O 160 µM, CCCCCCCCCCCC[N+](C)(C)Cc1ccccc1 11.1 µM, CCCCc1oc2ccccc2c1C(=O)c1cc(I)c(OCCN(CC)CC)c(I)c1 26.4 µM, CN(C)c1ccc(C(=C2C=CC(=[N+](C)C)C=C2)c2ccccc2)cc1 1.94 µM, C/C=C/C(=O)C1=C(C)CCCC1(C)C 34.6 µM, Oc1c(Cl)cc(Cl)cc1Sc1cc(Cl)cc(Cl)c1O 1.45 µM, O=S(=O)(c1ccc(OCc2ccccc2)cc1)c1ccccc1O 31 µM, COc1ccccc1NC(=O)c1cc2ccccc2cc1O 25.8 µM, CS(=O)(=O)c1ccc([C@@H](CC2CCCC2)C(=O)Nc2cnccn2)cc1Cl 70.7 µM, CC1COCc2cc3c(cc21)C(C)(C)C(C)C3(C)C (stereo not given) 73.4 µM, Cc1cc(C(C)(C)C)c(O)c(C(C)(C)C)c1 33.4 µM and 89.6 µM
